Source: PubChem BioAssay (several laboratories)
RTF Ca sens inh: cardiac RTF calcium desensitization; IANBD-labeled cardiac RTF, Ca2+ fluorescence; inhibition, % at 7.15 µM; 340,000 tested, 0.12% active; P19429+P45379;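 active = inhibition above the mean inhibition of all tested compounds plus 3 SD, cut at about 17% in these data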;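 note: assay run at fixed EC70 calcium of 1.6 mM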
CRFBP-R2 agonist: CRF-BP/CRF-R2 complex agonism; activation, % at 13.2 µM; 350,000 tested, 0.46% active; HEK293 CRF-R2/CRF-BP, calcium dye fluorescence (FLIPR); percent of saturating CRF peptide response;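 active = activation of at least 50%, plus an integration ratio under a set limit after plate pattern correction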
IDE cell inh: inhibitors of human insulin-degrading enzyme in cells | P14735 | HEK cells, FAbetaB cleavage, fluorescence polarization | inhibition, % at 5.59 µM | 320,000 tested, 0.41% active;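 active = percent inhibition above the average of all tested compounds plus 3 SD, set per screening campaign, cut at about 16% in these data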;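 note: IDE supplied by intact live HEK cells; FP after avidin binding of uncleaved biotin substrate so inhibition keeps polarization high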
Target sequence (P14735 whole entry, looked up): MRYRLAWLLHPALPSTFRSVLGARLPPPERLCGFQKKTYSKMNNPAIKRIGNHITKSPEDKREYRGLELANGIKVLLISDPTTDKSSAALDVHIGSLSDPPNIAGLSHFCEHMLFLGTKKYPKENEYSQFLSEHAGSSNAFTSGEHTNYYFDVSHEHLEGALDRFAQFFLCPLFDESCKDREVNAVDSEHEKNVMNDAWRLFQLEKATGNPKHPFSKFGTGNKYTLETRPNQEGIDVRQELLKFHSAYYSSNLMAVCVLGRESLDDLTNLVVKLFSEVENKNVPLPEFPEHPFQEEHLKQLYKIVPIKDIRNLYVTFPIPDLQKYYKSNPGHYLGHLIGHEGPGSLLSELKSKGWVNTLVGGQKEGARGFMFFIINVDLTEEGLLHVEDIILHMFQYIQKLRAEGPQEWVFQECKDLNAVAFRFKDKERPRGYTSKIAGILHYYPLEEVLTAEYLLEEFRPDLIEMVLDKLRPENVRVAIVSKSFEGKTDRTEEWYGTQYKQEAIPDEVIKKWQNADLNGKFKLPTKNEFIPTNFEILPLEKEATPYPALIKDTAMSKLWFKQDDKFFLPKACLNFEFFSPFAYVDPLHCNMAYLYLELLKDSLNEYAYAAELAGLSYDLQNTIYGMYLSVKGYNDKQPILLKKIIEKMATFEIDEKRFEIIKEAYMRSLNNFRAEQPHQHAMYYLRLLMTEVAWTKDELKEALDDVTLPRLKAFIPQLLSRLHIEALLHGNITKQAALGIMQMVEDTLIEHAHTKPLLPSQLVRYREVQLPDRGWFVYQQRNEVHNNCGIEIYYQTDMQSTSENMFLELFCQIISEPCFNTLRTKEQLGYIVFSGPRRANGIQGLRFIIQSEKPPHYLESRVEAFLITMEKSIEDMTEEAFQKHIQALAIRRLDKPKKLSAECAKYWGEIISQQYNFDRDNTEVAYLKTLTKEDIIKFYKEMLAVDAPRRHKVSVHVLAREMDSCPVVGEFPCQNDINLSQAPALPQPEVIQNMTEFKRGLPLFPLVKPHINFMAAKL
cardiac RTF act: cardiac RTF calcium sensitization; activation, % at 7.2 µM; 340,000 tested, 0.24% active; AID 493008; P19429+P45379; IANBD-labeled TnC RTF fluorescence at EC20 calcium; 0% EC20 calcium, 100% full calcium;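 active = activation above the mean over all tested compounds plus 3 SD, cut at about 30% in these data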;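 note: rise in fluorescence read as greater calcium sensitivity of cardiac thin filaments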
CRFBP-R2 block: blocks CRF-induced signaling of the CRF-BP/CRF-R2 complex | 350,000 tested, 0.59% active | AID 588475 | HEK293 CRF-R2/CRF-BP, CRF-induced calcium fluorescence | inhibition, % at 11.8 µM;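 active = inhibition of the ligand-induced calcium signal above about 50% at the single tested concentration, limit read from the data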
IDE act: IDE (human) activation, cell-based; P14735; 340,000 tested, 0.073% active; HEK cells, FAbeta-B cleavage, fluorescence polarization; 0% vehicle, 100% cell-free pure enzyme wells; activation, % at 5.96 µM; AID 493087;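 active = activation above the mean of all tested compounds plus 3 SD, set per screening campaign, cut at about 17% in these data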
RTF inh confirm: confirmation of inhibitors of cardiac thin filament calcium sensitivity | shares compounds with RTF Ca sens inh | reconstituted cardiac thin filaments, calcium sensitivity fluorescence | inhibition, % at 7.15 µM | 360 tested, 8% active | AID 504635; in the data active = inhibition above about 18%
Of the large screens only hits and unclear results are named; the others gave an inactive call (follow-up assays come after a bar, where shown). Shown are actives, neighbours in structure and some others; about 1.5% of the full set was active somewhere.

COc1ccc(CNC(=O)CCCCCNc2nc(=S)[nH]c3ccccc23)cc1	RTF Ca sens inh 18 | RTF inh confirm inactive
Cc1cccc(NC(=O)c2cnn(C)c2)c1C	RTF Ca sens inh 17 | RTF inh confirm inactive
CCOC(=O)C1=CN(Cc2ccco2)S(=O)(=O)N(CC)C1c1ccc(C(F)(F)F)cc1 (stereo unspecified)	none (no result: IDE cell inh)
CCOC(=O)C1(CC2CC2)CCN(Cc2cn(C)c3ccccc23)CC1	RTF Ca sens inh 17 | RTF inh confirm inactive
O=C(O)c1cc(O)c2c(c1)[C@H]([C@H]1c3cc(C(=O)O)cc(O)c3C(=O)c3c(O[C@@H]4O[C@H](CO)[C@@H](O)[C@H](O)[C@H]4O)cccc31)c1cccc(OC3O[C@H](CO)[C@@H](O)[C@H](O)[C@H]3O)c1C2=O (stereo partly specified)	RTF Ca sens inh 53 | RTF inh confirm 102
Cc1ccc(NS(=O)(=O)c2ccc(Cl)c(C(=O)O)c2)cc1S(=O)(=O)N1CCOCC1	RTF Ca sens inh 19 | RTF inh confirm inactive
N#Cc1nc(COc2ccc(F)cc2)oc1N1CCCCC1	RTF Ca sens inh 24 | RTF inh confirm inactive
CC1(C)CC(=O)C=C(c2n[nH]nc2C2=CCCCC2)C1	none (no result: RTF Ca sens inh, IDE cell inh, cardiac RTF act, IDE act)
COc1cc(/C=C2\SC(=S)N(c3cccnc3)C2=O)ccc1O	RTF Ca sens inh 19, IDE cell inh 45 | RTF inh confirm inactive
Cc1ccccc1N1CCN(C2=NC(=O)/C(=C\c3cccs3)S2)CC1	RTF Ca sens inh 19 | RTF inh confirm inactive
CC(C)(CNS(C)(=O)=O)SCc1ccc(Cl)cc1	RTF Ca sens inh 17 | RTF inh confirm inactive
O=C(O)CSc1cc(C(=O)c2ccccc2O)cn2c(=O)c3c4c(sc3nc12)CCCC4	RTF Ca sens inh 22 (no result: IDE cell inh) | RTF inh confirm inactive
O=C(Nc1ccccn1)C(NS(=O)(=O)c1cccc2nsnc12)c1ccccc1 (stereo unspecified)	none
Cc1c(Cl)cccc1NS(=O)(=O)c1ccc2c(c1)C1C=CCC1C(c1ccc(C(=O)O)cc1)N2 (stereo unspecified)	RTF Ca sens inh 31 | RTF inh confirm inactive
COc1cccc(-n2c(SCc3cc(=O)oc4cc(O)c(O)cc34)nc3ccccc3c2=O)c1	RTF Ca sens inh 17 | RTF inh confirm inactive
O=C1/C(=C/c2cccc(Br)c2)SC(=S)N1/N=C/c1cc([N+](=O)[O-])ccc1O	none
Cc1nn(CC(=O)NCCCN2CCCC2)c(=O)c2nn(-c3ccccc3)c(C)c12	RTF Ca sens inh 19 | RTF inh confirm inactive
CC1(C)CC(=O)C2=C(C1)Nc1ccccc1NC2c1cccs1 (stereo unspecified)	RTF Ca sens inh 19 | RTF inh confirm inactive
Cc1c(CCO)sc[n+]1CC(=O)OCCC12CC3CC(CC(C3)C1)C2	none
CCc1ccc([C@@H]2C[C@H]3CN(Cc4ccccc4OC)C(=O)[C@]34CCCN24)cc1	RTF Ca sens inh 55 | RTF inh confirm inactive
CCOc1ccc(S(=O)(=O)N2CCN(S(=O)(=O)c3ccc(C(C)=O)cc3)CC2)cc1	none
Cc1cc(C)n(Cc2ccc(C(=O)N/N=C/c3ccc(-c4ccc([N+](=O)[O-])cc4)o3)o2)n1	RTF Ca sens inh 29 | RTF inh confirm inactive
O=C(c1ccccc1)c1coc2c1C(=O)c1ccccc1C2=O	none
CN1CCCC(CN2c3ccccc3Sc3ccccc32)C1 (stereo unspecified)	RTF Ca sens inh 24 | RTF inh confirm inactive
Cc1cc(Cl)c2cc3ccccc3cc2n1	none
Cc1ccc(NS(=O)(=O)c2ccc(/C=C/C(=O)O)cc2)cc1Cl	RTF Ca sens inh 21 | RTF inh confirm inactive
CCOC(=O)c1[nH]c(C)c(C(=O)OCC)c1C	none
CN(Cc1cccc(F)c1)C(=O)c1ccc(S(=O)(=O)N2CCCCCC2)cc1	none
Cc1ccc(S(=O)(=O)N2CCN(c3ncnc4scc(-c5ccc(F)cc5)c34)CC2)cc1	none
CCOC(=O)c1c(C)[nH]c(O)c1C=Nc1ccc(Cl)cc1	none
CCOc1ncccc1C(=O)Nc1cc(S(=O)(=O)N2CCCCCC2)ccc1OC	none (no result: IDE cell inh)
COCCN1CCN(Cc2nc(C3(c4ccc(C)cc4)CCCC3)no2)CC1	RTF Ca sens inh 19 | RTF inh confirm inactive
c1ccc(Cc2nnc(-c3ccccc3)o2)cc1	RTF Ca sens inh 17 | RTF inh confirm inactive
CCCc1nn2c(=O)cc(CSCC(=O)Nc3cccc(OC)c3)nc2s1	none
O=C(O)c1cc(N2N=C(C(F)(F)F)/C(=C/C=C/c3ccco3)C2=O)ccc1Cl	RTF Ca sens inh 111 (no result: IDE cell inh) | RTF inh confirm 57
O=C(c1c(O)c2ccccc2oc1=O)C1CCCCC1	none
Nc1ncnc2oc(-c3ccco3)c(-c3ccco3)c12	RTF Ca sens inh 58 | RTF inh confirm inactive
Cc1ccc2nc3c(cc(S(=O)(=O)c4ccccc4)c(=N)n3Cc3ccco3)c(=O)n2c1	none
Cc1ccccc1CSCC(=O)NC(=O)NCc1ccco1	none
CC(Sc1nc(=O)cc(N)n1CCc1ccccc1)C(=O)NCc1ccccc1 (stereo unspecified)	RTF Ca sens inh 19 | RTF inh confirm inactive
CC(=O)Nc1cc(C(=O)N2CCc3ccccc3C2)ccc1Sc1ccc(C)cc1	RTF Ca sens inh 17 | RTF inh confirm inactive
NS(=O)(=O)c1ccc(-c2ccc(/C=C3\C(=O)Nc4ccccc43)o2)cc1	none (no result: RTF Ca sens inh, CRFBP-R2 agonist, cardiac RTF act, CRFBP-R2 block, IDE act)
COc1ccc(C)cc1S(=O)(=O)NCC(c1ccc2c(c1)OCO2)N1CCN(C)CC1 (stereo unspecified)	none
O=c1cc2oc3cc(O)c(O)cc3c(-c3ccccc3[N+](=O)[O-])c-2cc1O	RTF Ca sens inh 29 | RTF inh confirm 56
O=C(COC(=O)c1cnccn1)NCc1ccc2c(c1)OCO2	none
COc1ccc(N(C)S(=O)(=O)c2ccc3c(c2)oc(=O)n3C)cc1	none
CCOC(=O)C1=C(COC(=O)[C@@H]2CCCN2S(=O)(=O)c2ccc(C)cc2)NC(=O)NC1C (stereo partly specified)	none
Nc1c(C(=O)NC2CC2)sc2nc3c(c(-c4ccco4)c12)CC/C3=C/c1ccco1	RTF Ca sens inh 31 | RTF inh confirm 98
O=C(NCc1ccco1)/C(=C\c1ccco1)NC(=O)c1ccco1	none
O=C(O)C1(c2ccccc2)CCN(S(=O)(=O)c2ccc(F)c(F)c2)CC1	none
O=C(O)c1cc(O)c2c(c1)[C@@H]([C@H]1c3cc(C(=O)O)cc(O)c3C(=O)c3c(O[C@@H]4O[C@H](CO)[C@@H](O)[C@H](O)[C@H]4O)cccc31)c1cccc(OC3O[C@H](CO)[C@@H](O)[C@H](O)[C@H]3O)c1C2=O (stereo partly specified)	RTF Ca sens inh 59 | RTF inh confirm 112
COc1cc(/C=N/Nc2ncnc3sc4c(c23)CCC4)ccc1O	none (no result: IDE cell inh)
